HTT cytoprotect = Huntington cell model cytoprotection by ATP luminescence | PC12 HTT-Q103 induced, cytoprotection, ATP luminescence, 40 h | Potency, µM (series often up to 56.4 µM), for inactives: cytoprotection (ATP increase), hits mostly activators | 230,000 compounds, 0.14% hits | AID 1471; also: potency is read from the fitted curve at half-maximal effect; % of control where 0% means no effect; nearly all actives have a fitted effect of over 45% in size
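Compounds were screened for protection of PC12 cells against cell death after tebufenozide induction (100 nM final) of mutant Huntingtin exon 1 (Q103) fused to GFP.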
ALDH1A1 inh = inhibitors of human aldehyde dehydrogenase 1A1; Purified ALDH1A1, NADH fluorescence, propionaldehyde substrate; Potency, µM (series often up to 75.3 µM), for the others: at the highest dose activity, negative = inhibition, usual class: inhibitors; 220,000 compounds, 7.3% hits; active = well fitted inhibition curve with a large enough effect, not every such curve was filed as active; inconclusive = small, poorly fitted or top-dose-only effect, or another doubt; inactive = no such curve, though single readings can be large or run the other way;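 also: potency is read from the fitted curve at half-maximal effect; plate controls were no enzyme wells and a reference inhibitor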
HPGD block = blocks human HPGD enzyme activity; 150,000 compounds, 4.3% hits; Potency, µM, for inactives: top-dose activity change, negative = inhibition, usual class: inhibitors; AID 894; purified HPGD, NADH fluorescence kinetic, PGE2 substrate; active = well fitted inhibition curve with a large enough effect, not every such curve was filed as active; inconclusive = small, poorly fitted or top-dose-only effect, or another doubt; inactive = no such curve, though single readings can be large or run the other way; also: potency is read from the fitted curve at half-maximal effect; % is scaled to controls: 0 for no effect and ±100 for the full control effect
Target sequence (P15428 whole entry, looked up): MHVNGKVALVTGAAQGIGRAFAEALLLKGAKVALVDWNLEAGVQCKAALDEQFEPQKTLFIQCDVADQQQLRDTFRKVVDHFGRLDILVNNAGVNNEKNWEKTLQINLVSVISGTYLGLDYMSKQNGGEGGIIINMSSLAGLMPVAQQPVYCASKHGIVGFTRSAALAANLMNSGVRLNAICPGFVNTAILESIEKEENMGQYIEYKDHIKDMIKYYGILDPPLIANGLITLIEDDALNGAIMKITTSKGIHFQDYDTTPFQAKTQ
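20 nM HPGD preincubated 15 min at room temperature with compound in 50 mM Tris-HCl pH 8, 0.01% Tween 20. Started with 1 mM NAD+ and 30 uM prostaglandin E2; NADH fluorescence (360/450 nm) read 5 times over 30-s intervals, last minus first.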
HTT aggregate = inhibitors of mutant huntingtin aggregate formation in PC12 cells; AID 1688; PC12 HttQ103-GFP aggregates, Acumen cytometry, 40 h; Potency, µM (doses to about 46.1 µM), without a hit: at the top dose activity change, negative = inhibition, actives largely listed as inhibitors; 220,000 compounds, 1.1% hits; also: potency is read from the fitted curve at half-maximal effect; % is scaled to controls: 0 for no effect and ±100 for the full control effect; nearly all actives have a fitted effect of over 60% in size
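Multiplexed with ATP-based cell death, this channel scores GFP aggregates in PC12 cells expressing inducible HTTex1-Q103-GFP. Induction used 100 nM tebufenozide; compounds were tested in concentration series.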
IMPase Li inh = membrane-permeable IMPase blocker, potentiated with lithium | CHO-M1 cells, IP1 TR-FRET (IP-One), carbachol + lithium | Potency, µM (highest dose often 59.4 µM), for inactives: at the highest dose activity, negative = IMPase inhibition, usual class: inhibitors | 210,000 compounds, 0.35% hits;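 also: IP1 builds up when IMPase is blocked and the TR-FRET signal falls; potency is read from the fitted curve at half-maximal effect; plate controls were basal vehicle for no effect and high inhibitor control for full effect; nearly all actives have a fitted effect of over 50% in size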
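Lithium-sensitised IP1 accumulation assay; M1-expressing CHO cells treated 30 min at 37C with compound. Competitive antibody detection by time-resolved FRET followed a 10 min room-temperature lysis step.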
IMPase inh = IMPase inhibition in cells; P97697; AID 901; inhibition (IP1 accumulation), % at 46.1 µM; CHO-M1 cells, IP1 accumulation, HTRF TR-FRET ratio; 120,000 tested, under 10 active; active = well fitted curve in the direction sought with a large enough effect in the signal ratio, not every such curve was filed as active; inconclusive = small, poorly fitted or top-dose-only effect, or a change in a side signal; inactive = no such curve, though single readings can be large or run the other way; the % refers to the signal ratio;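 also: cells stimulated with carbachol in lithium chloride buffer; plate controls were DMSO basal wells for no effect and reference inhibitor wells for full effect; higher means more IMPase inhibition seen as more IP1 and lower FRET ratio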
Target sequence (P97697 whole entry, looked up): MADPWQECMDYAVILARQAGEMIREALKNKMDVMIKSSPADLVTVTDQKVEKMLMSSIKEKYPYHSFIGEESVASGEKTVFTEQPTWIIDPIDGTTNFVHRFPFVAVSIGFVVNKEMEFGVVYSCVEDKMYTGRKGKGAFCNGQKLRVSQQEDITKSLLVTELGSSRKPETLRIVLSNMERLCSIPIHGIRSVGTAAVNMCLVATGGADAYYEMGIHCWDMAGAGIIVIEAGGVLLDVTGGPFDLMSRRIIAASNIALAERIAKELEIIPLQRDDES
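Seeded CHO-M1 cells were dosed with compound at up to 46 uM, stimulated with carbachol for 30 min, then lysed in IP-One detection reagents. Higher IP1 lowers the TR-FRET signal.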
* = called active by the depositor; [ ] = another dose, or the depositor's remark. An excerpt weighted towards active compounds, which were near 9.4% of everything screened. Unless noted, calls follow the shape of the dose curve; as a rule, active = well fitted curve in the direction sought with a large enough effect; inconclusive = small, poorly fitted or top-dose-only effect, or another doubt; inactive = no such curve, though single readings can be large; an effect the other way counts as inactive or inconclusive.

Results for OC(c1ccc(Cl)cc1)c1nnc(-c2ccccc2)o1 (centres undefined) ?
HTT cytoprotect: 0%; ALDH1A1 inh: 0%; HPGD block: 18µM*; HTT aggregate: -23%; IMPase Li inh: -4%[38.3 µM]; IMPase inh: -10

What do the screens show for `O=C(CSc1nnnn1-c1ccccc1)Nc1ccc(Cl)cc1`?
HTT cytoprotect: -3%; ALDH1A1 inh: inconclusive; HPGD block: -9%; HTT aggregate: 23%; IMPase Li inh: -9%[38.3 µM]; IMPase inh: -12

Results for O=C(CSc1nnnn1Cc1ccccc1)NCC(=O)c1ccccc1 ?
HTT cytoprotect: -3%; ALDH1A1 inh: 8.9µM*; HPGD block: -10%; HTT aggregate: -9%; IMPase Li inh: -7%[38.3 µM]; IMPase inh: 11

Results for CC(NC1CCCC1)C(=O)Nc1ccccc1-c1ccccc1 (centres undefined) ?
HTT cytoprotect: -1%; ALDH1A1 inh: inconclusive; HPGD block: -1%; HTT aggregate: 0%; IMPase Li inh: -2%[38.3 µM]; IMPase inh: -1

What do the screens show for `Cc1ccc(SCc2[nH]nc3c2C2(C(=O)Nc4ccc([N+](=O)[O-])cc42)C(C#N)=C(N)O3)cc1` (centres undefined)?
HTT cytoprotect: -17%; ALDH1A1 inh: 13µM*; HPGD block: -22%; HTT aggregate: inconclusive; IMPase Li inh: 3%[38.3 µM]; IMPase inh: inconclusive

What do the screens show for `COC(=O)CCS(=O)(=O)c1nc(-c2ccccc2)cc(C(F)(F)F)n1`?
HTT cytoprotect: -15%; ALDH1A1 inh: 3%; HPGD block: 28µM*; HTT aggregate: inconclusive; IMPase Li inh: 44%[38.3 µM]; IMPase inh: 20

How did COc1ccc(OC)c(-c2cc(C(=O)NCc3cccs3)no2)c1 do in these assays?
HTT cytoprotect: inconclusive; ALDH1A1 inh: inconclusive; HPGD block: inconclusive; HTT aggregate: -5%; IMPase Li inh: 8%; IMPase inh: 0

What do the screens show for `CCc1cccc(NC(=O)CSc2nc3c(c(=O)[nH]2)CCCC3)c1`?
ALDH1A1 inh: 3%; HPGD block: 10µM*; HTT aggregate: -17%; IMPase Li inh: 1%

What do the screens show for `O=C(Nc1ccc(Cl)cc1F)c1ccccc1Br`?
HTT cytoprotect: 24%[10 µM]; ALDH1A1 inh: 4%; HPGD block: 16µM*; HTT aggregate: 3%; IMPase Li inh: 2%

How did O=C1C2C3C=CC(C4CC34)C2C(=O)N1/N=C/c1ccc(-c2cccc([N+](=O)[O-])c2)o1 (centres undefined) do in these assays?
HTT cytoprotect: 3%[0.074 µM]; ALDH1A1 inh: 14µM*; HPGD block: 13µM*; HTT aggregate: inconclusive; IMPase Li inh: 21%

What do the screens show for `CC(=O)c1c(C)[nH]c(C2=NNC(=NC(C)(C)C)SC2)c1C`?
HTT cytoprotect: -21%; ALDH1A1 inh: 11µM*; HTT aggregate: 2%; IMPase Li inh: 8%

What do the screens show for `Cc1nn(-c2c(Cl)cc(Cl)cc2Cl)c(=O)c2ccccc12`?
HTT cytoprotect: 14%[10 µM]; ALDH1A1 inh: -11%; HPGD block: 13µM*; HTT aggregate: 22%; IMPase Li inh: 12%[38.3 µM]; IMPase inh: 15

Results for O=C(NCCCc1ccccc1)c1ccc(Br)o1 ?
HTT cytoprotect: -2%[0.074 µM]; ALDH1A1 inh: inconclusive; HPGD block: 25µM*; HTT aggregate: 5%; IMPase Li inh: 8%[38.3 µM]; IMPase inh: 4

Results for Cc1cccn2c(Nc3ccccc3)c(-c3cccs3)nc12 ?
IMPase inh: 7

Results for Cc1ccc2c(c1)c1c3n2CCN(C(=O)C2CC2)C3CCC1 (centres undefined) ?
HTT cytoprotect: 14%; ALDH1A1 inh: inconclusive; HPGD block: -17%; HTT aggregate: 10%; IMPase Li inh: 3%[38.3 µM]; IMPase inh: 2

Results for Cc1c(-c2ccccc2)nc2ccccc2c1C(=O)NCc1cccs1 ?
HTT cytoprotect: -7%[10 µM]; ALDH1A1 inh: 14µM*; HPGD block: inconclusive; HTT aggregate: -7%; IMPase Li inh: 8%; IMPase inh: -8

How did C[C@@H]1/C=C\CC(=O)OC[C@H]2O[C@@H](C=C[C@@H]2O)[C@H](C)/C=C\CC(=O)OC1 do in these assays?
HTT cytoprotect: -49%[10 µM]; ALDH1A1 inh: -4%[13.5 µM]

Results for CC(C)C(=O)NC(=S)Nc1ccccc1C(F)(F)F ?
HTT cytoprotect: 6%; ALDH1A1 inh: inconclusive; HTT aggregate: 7%; IMPase inh: 3

What do the screens show for `O=C(O)/C=C1\CCCc2ccccc2[C@H]1O`?
HTT cytoprotect: -19%; ALDH1A1 inh: 5%; HPGD block: -10%; IMPase Li inh: 4%; IMPase inh: 2

How did Cc1ccccc1-n1nnnc1SCC(=O)N(C)C1CCS(=O)(=O)C1 (centres undefined) do in these assays?
HTT cytoprotect: -1%; ALDH1A1 inh: 11µM*; HTT aggregate: -5%; IMPase Li inh: -2%

What do the screens show for `COc1ccc(NC2=C(NCCO)C(=O)c3ccccc3C2=O)cc1`?
HTT cytoprotect: -15%[10 µM]; ALDH1A1 inh: 11µM*; HPGD block: -18%; HTT aggregate: -1%; IMPase Li inh: 38%

Results for O=C(CCN1C(=O)C2C3C=CC(C3)C2C1=O)N1CCN(c2ccccn2)CC1 (centres undefined) ?
HTT cytoprotect: 25%[10 µM]; ALDH1A1 inh: inconclusive; HPGD block: inconclusive; HTT aggregate: 2%; IMPase Li inh: 5%; IMPase inh: -8

What do the screens show for `Cc1ccc(Nc2nc(N)nc(CN3CCN(C(=O)c4ccco4)CC3)n2)cc1Cl`?
HTT cytoprotect: -15%[0.074 µM]; ALDH1A1 inh: 7.9µM*; HPGD block: -25%; HTT aggregate: 10%[9.22 µM]; IMPase Li inh: 4%[38.3 µM]; IMPase inh: 1

What do the screens show for `Cc1noc(NS(=O)(=O)c2ccc(NC(=O)CSc3ncccn3)cc2)c1C`?
HTT cytoprotect: 12%[10 µM]; ALDH1A1 inh: 20µM*; HPGD block: -6%; HTT aggregate: 0%; IMPase Li inh: 20%[38.3 µM]; IMPase inh: -15

Results for Cc1ccc(S(=O)(=O)N[C@H]2COC(=O)[C@H](C)COC(=O)[C@H](C)NC(=O)C/C=C\[C@H]2C)cc1 ?
HTT cytoprotect: -5%[10 µM]; ALDH1A1 inh: 3%[13.5 µM]

Results for COc1ccc(NC(=O)c2ccco2)cc1NC(=O)COc1ccc(Cl)c(C)c1 ?
IMPase inh: 0

How did NC(=S)NNC(N)=S do in these assays?
HTT cytoprotect: -10%; ALDH1A1 inh: inconclusive; HPGD block: inconclusive; IMPase Li inh: 2%

Results for COc1ccccc1C(=O)Nc1ncc2c(n1)CC(c1ccco1)CC2=O (centres undefined) ?
HTT cytoprotect: -17%; ALDH1A1 inh: 8.9µM*; HPGD block: -6%; HTT aggregate: 12%; IMPase Li inh: 6%[38.3 µM]; IMPase inh: -2
